{
  "source": "PubChem BioAssay AID2726",
  "about": "(Broad Institute, 2010)",
  "note": "This is one part of the list. Activity calls are given as the source filed them.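 Rule for the calls: active = every replicate shows growth inhibition above 50%; inconclusive = at least half, but not all, replicates pass that cutoff; inactive = fewer than half of replicates pass it.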",
  "data": [
    {"assay": "Vibrio harveyi growth inhibition, confirmation, counter-screen for AI-2 quorum sensing project, JMH597 strain, OD600 absorbance (AID 2726)", "conditions": "9 h, at 7.5 µM, active compounds read high, lacks LuxN and CqsS sensors", "values": [
      {"smiles": "Cc1ccc(NS(=O)(=O)c2ccc3c(c2)NC(=O)CO3)cc1", "growth inhibition": "-1.97% (inactive)"},
      {"smiles": "O=C(CCC(=O)c1cccs1)Nc1nc2ccccc2s1", "growth inhibition": "-16.4% (inactive)"},
      {"smiles": "O=C(COC(=O)C1CCCCC1)Nc1ccc([N+](=O)[O-])cc1", "growth inhibition": "-6.27% (inactive)"},
      {"smiles": "Cc1ccccc1NC(=O)CCOc1ccccc1", "growth inhibition": "-12.9% (inactive)"},
      {"smiles": "COC(=O)C1CCN(C(=O)c2ccc3oc(Cc4ccc(Cl)cc4)nc3c2)CC1", "growth inhibition": "26.4% (inactive)"},
      {"smiles": "COc1cccc(NC(=O)NCc2ccc(F)cc2)c1", "growth inhibition": "-8.06% (inactive)"},
      {"smiles": "Cc1ccc(Oc2cnn(-c3ccccc3)c(=O)c2Br)cc1", "growth inhibition": "-6.12% (inactive)"},
      {"smiles": "O=C1COc2ccc(S(=O)(=O)Nc3ccc(OC(F)(F)F)cc3)cc2N1", "growth inhibition": "41.4% (inactive)"},
      {"smiles": "CC(=O)c1cccc(OCc2cc(C(=O)NC(C)Cc3cccnc3)no2)c1", "note": "(configuration not stated)", "growth inhibition": "1.63% (inactive)"},
      {"smiles": "N/C(=N\\OC(=O)CCc1ccccc1)c1cccnc1", "growth inhibition": "3.39% (inactive)"},
      {"smiles": "COC(=O)c1ccc(SCc2ccccc2)nc1", "growth inhibition": "13.9% (inactive)"},
      {"smiles": "S=C(NCc1ccc(Cl)cc1)NC1CCCCC1", "growth inhibition": "11.3% (inactive)"},
      {"smiles": "CC(CNc1ccc([N+](=O)[O-])cc1)NC(=O)c1ccccc1Br", "note": "(configuration not stated)", "growth inhibition": "16.7% (inactive)"},
      {"smiles": "Cc1cc(C(=O)OCC(=O)Nc2ccc(F)c(F)c2)c(C)o1", "growth inhibition": "2.76% (inactive)"},
      {"smiles": "CCOC(=O)c1nn(-c2cccc(C)c2)cc1C(=O)c1ccccc1", "growth inhibition": "-8.39% (inactive)"},
      {"smiles": "O=C(Cn1cnc2ccccc2c1=O)Nc1cccc(S(=O)(=O)N2CCCCC2)c1", "growth inhibition": "22.5% (inactive)"},
      {"smiles": "O=C(Nc1ccc(F)c(Cl)c1)C1CCN(S(=O)(=O)c2cccnc2)CC1", "growth inhibition": "-9.31% (inactive)"}
    ]}
  ]
}
